# Reference: the supplement of paper PMC8728848
# Many of the other results were omitted from the sample, so the strongest signals are more common in it than they were.
# B1: DrGal3 (Danio rerio) (protein)
# chain: MDLSDALDAPPQQNNQQAGGPVWPGQPANPVWPGQPANPTWPGQPNQPAWPGQPNQQWPGQPGQPTAPGWPGPAPQTGPYGAPGQAPQVLTVPLDFPLQNGAYNKMLITINGEVKPNAKQFTVNLRRGNDIAFHINPRFSEGGKPVIVRNSMIGNNWGREERELPSFPFVPGKPFEMKILITDTEYKVAVNKSHLLEFKHRVFELNQITGLSIYNDVTLSTVNVETLQ
# Columns and labels:
# Experiment in all cases: glycan array binding signal (z-score within array); higher = stronger binding
# Conditions in all cases: glycan notation: IUPAC condensed, linker removed
# [1] = molecular target: Gal(b1-4)GlcNAc(b1-3)Gal(b1-4)GlcNAc(b1-3)Gal(b1-4)GlcNAc(b1-3)Gal(b1-4)GlcNAc(b1-3)Gal(b1-4)GlcNAc(b1-2)Man(a1-3)[Gal(b1-4)GlcNAc(b1-3)Gal(b1-4)GlcNAc(b1-3)Gal(b1-4)GlcNAc(b1-3)Gal(b1-4)GlcNAc(b1-3)Gal(b1-4)GlcNAc(b1-2)Man(a1-6)]Man(b1-4)GlcNAc(b1-4)[Fuc(a1-6)]GlcNAc
# Method in brief: (§1)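 The Consortium for Functional Glycomics database supplied 3228 glycan arrays, of which those lacking an available protein sequence were dropped. The binding signal, a within-array Z-score, was averaged across arrays of the same protein sequence and across linkers. Negative scores can be read as non-binding.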
# [2] = molecular target: Gal(b1-4)GlcNAc(b1-3)Gal(b1-4)GlcNAc(b1-3)Gal(b1-4)GlcNAc(b1-3)Gal(b1-4)GlcNAc(b1-3)Gal(b1-4)GlcNAc(b1-2)[Gal(b1-4)GlcNAc(b1-3)Gal(b1-4)GlcNAc(b1-3)Gal(b1-4)GlcNAc(b1-3)Gal(b1-4)GlcNAc(b1-3)Gal(b1-4)GlcNAc(b1-6)]Man(a1-6)[Gal(b1-4)GlcNAc(b1-3)Gal(b1-4)GlcNAc(b1-3)Gal(b1-4)GlcNAc(b1-3)Gal(b1-4)GlcNAc(b1-3)Gal(b1-4)GlcNAc(b1-2)Man(a1-3)]Man(b1-4)GlcNAc(b1-4)[Fuc(a1-6)]GlcNAc
# Method in brief: as §1
# [3] = molecular target: Gal(b1-4)GlcNAc(b1-3)Gal(b1-4)GlcNAc(b1-3)Gal(b1-4)GlcNAc(b1-3)Gal(b1-4)GlcNAc(b1-3)Gal(b1-4)GlcNAc(b1-3)Gal(b1-4)GlcNAc(b1-2)Man(a1-3)[Gal(b1-4)GlcNAc(b1-3)Gal(b1-4)GlcNAc(b1-3)Gal(b1-4)GlcNAc(b1-3)Gal(b1-4)GlcNAc(b1-3)Gal(b1-4)GlcNAc(b1-3)Gal(b1-4)GlcNAc(b1-2)Man(a1-6)]Man(b1-4)GlcNAc(b1-4)GlcNAc
# Method in brief: as §1
# [4] = molecular target: Gal(b1-4)GlcNAc(b1-6)GalNAc
# Method in brief: as §1
# GalNAc6S(b1-4)GlcNAc = molecular target: GalNAc6S(b1-4)GlcNAc
# Method in brief: as §1
# [5] = molecular target: GlcNAc(a1-4)Gal(b1-4)GlcNAc
# Method in brief: as §1
# [6] = molecular target: GlcNAc(b1-2)[GlcNAc(b1-4)]Man(a1-3)[GlcNAc(b1-4)][GlcNAc(b1-2)[GlcNAc(b1-6)]Man(a1-6)]Man(b1-4)GlcNAc(b1-4)GlcNAc
# Method in brief: as §1
# [7] = molecular target: GlcNAc(b1-2)[GlcNAc(b1-6)]Man(a1-6)[GlcNAc(b1-4)][GlcNAc(b1-2)Man(a1-3)]Man(b1-4)GlcNAc(b1-4)GlcNAc
# Method in brief: as §1
# GlcNAc(b1-3)Gal(b1-4)Glc = molecular target: GlcNAc(b1-3)Gal(b1-4)Glc
# Method in brief: as §1
# [8] = molecular target: GlcNAc(b1-3)Gal(b1-4)GlcNAc(b1-3)Gal(b1-4)GlcNAc(b1-3)Gal(b1-4)GlcNAc(b1-2)Man(a1-3)[GlcNAc(b1-3)Gal(b1-4)GlcNAc(b1-3)Gal(b1-4)GlcNAc(b1-3)Gal(b1-4)GlcNAc(b1-2)Man(a1-6)]Man(b1-4)GlcNAc(b1-4)[Fuc(a1-6)]GlcNAc
# Method in brief: as §1
# [9] = molecular target: GlcNAc(b1-3)Gal(b1-4)GlcNAc(b1-3)Gal(b1-4)GlcNAc(b1-3)Gal(b1-4)GlcNAc(b1-3)Gal(b1-4)GlcNAc(b1-2)Man(a1-3)[GlcNAc(b1-3)Gal(b1-4)GlcNAc(b1-3)Gal(b1-4)GlcNAc(b1-3)Gal(b1-4)GlcNAc(b1-3)Gal(b1-4)GlcNAc(b1-2)Man(a1-6)]Man(b1-4)GlcNAc(b1-4)GlcNAc
# Method in brief: as §1
# [10] = molecular target: GlcNAc(b1-3)Gal(b1-4)GlcNAc(b1-3)Gal(b1-4)GlcNAc(b1-3)Gal(b1-4)GlcNAc(b1-3)Gal(b1-4)GlcNAc(b1-2)Man(a1-3)[GlcNAc(b1-3)Gal(b1-4)GlcNAc(b1-3)Gal(b1-4)GlcNAc(b1-3)Gal(b1-4)GlcNAc(b1-3)Gal(b1-4)GlcNAc(b1-2)Man(a1-6)]Man(b1-4)GlcNAc(b1-4)[Fuc(a1-6)]GlcNAc
# Method in brief: as §1
# [11] = molecular target: GlcNAc(b1-3)Gal(b1-4)GlcNAc(b1-3)Gal(b1-4)GlcNAc(b1-3)Gal(b1-4)GlcNAc(b1-3)Gal(b1-4)GlcNAc(b1-2)[GlcNAc(b1-3)Gal(b1-4)GlcNAc(b1-3)Gal(b1-4)GlcNAc(b1-3)Gal(b1-4)GlcNAc(b1-3)Gal(b1-4)GlcNAc(b1-6)]Man(a1-6)[GlcNAc(b1-3)Gal(b1-4)GlcNAc(b1-3)Gal(b1-4)GlcNAc(b1-3)Gal(b1-4)GlcNAc(b1-3)Gal(b1-4)GlcNAc(b1-2)Man(a1-3)]Man(b1-4)GlcNAc(b1-4)[Fuc(a1-6)]GlcNAc
# Method in brief: as §1
# [12] = molecular target: Man(a1-2)Man(a1-3)[Man(a1-6)]Man(a1-6)[Man(a1-2)Man(a1-3)]Man(b1-4)GlcNAc(b1-4)GlcNAc
# Method in brief: as §1
# [13] = molecular target: Neu5Ac(a2-3)Gal(b1-4)GlcNAc6S
# Method in brief: as §1
# [14] = molecular target: Neu5Ac(a2-3)[Neu5Ac(a2-6)]GalNAc
# Method in brief: as §1
# [15] = molecular target: Neu5Ac(a2-6)Gal(b1-4)GlcNAc
# Method in brief: as §1
# [16] = molecular target: Neu5Ac(a2-6)Gal(b1-4)GlcNAc(b1-2)[Neu5Ac(a2-6)Gal(b1-4)GlcNAc(b1-4)]Man(a1-3)[GlcNAc(b1-4)][Neu5Ac(a2-6)Gal(b1-4)GlcNAc(b1-4)Man(a1-6)]Man(b1-4)GlcNAc(b1-4)GlcNAc
# Method in brief: as §1
# [17] = molecular target: Neu5Ac(a2-6)Gal(b1-4)GlcNAc(b1-3)Gal(b1-4)GlcNAc
# Method in brief: as §1
# [18] = molecular target: Neu5Ac(a2-6)Gal(b1-4)GlcNAc(b1-3)Gal(b1-4)GlcNAc(b1-3)Gal(b1-4)GlcNAc
# Method in brief: as §1
# [19] = molecular target: Neu5Ac(a2-6)Gal(b1-4)GlcNAc(b1-3)Gal(b1-4)GlcNAc(b1-3)[Neu5Ac(a2-6)Gal(b1-4)GlcNAc(b1-3)Gal(b1-4)GlcNAc(b1-6)]GalNAc
# Method in brief: as §1
# [20] = molecular target: Neu5Ac(a2-8)Neu5Ac(a2-3)Gal(b1-4)Glc
# Method in brief: as §1
# [21] = molecular target: Neu5Ac(a2-8)Neu5Ac(a2-8)Neu5Ac(a2-3)Gal(b1-4)Glc
# Method in brief: as §1
# [22] = molecular target: Neu5Gc(a2-3)Gal(b1-4)[Fuc(a1-3)]GlcNAc
# Method in brief: as §1
# Neu5Gc(a2-6)GalNAc = molecular target: Neu5Gc(a2-6)GalNAc
# Method in brief: as §1
binder,measurement,setting,value
B1,glycan array binding signal (z-score),[1],4.37
same,glycan array binding signal (z-score),[2],5.52
same,glycan array binding signal (z-score),[3],5.72
same,glycan array binding signal (z-score),[4],-0.192
same,glycan array binding signal (z-score),GalNAc6S(b1-4)GlcNAc,-0.282
same,glycan array binding signal (z-score),[5],-0.256
same,glycan array binding signal (z-score),[6],-0.297
same,glycan array binding signal (z-score),[7],-0.243
same,glycan array binding signal (z-score),GlcNAc(b1-3)Gal(b1-4)Glc,-0.284
same,glycan array binding signal (z-score),[8],6.12
same,glycan array binding signal (z-score),[9],5.4
same,glycan array binding signal (z-score),[10],5.55
same,glycan array binding signal (z-score),[11],3.29
same,glycan array binding signal (z-score),[12],-0.249
same,glycan array binding signal (z-score),[13],-0.189
same,glycan array binding signal (z-score),[14],-0.275
same,glycan array binding signal (z-score),[15],-0.257
same,glycan array binding signal (z-score),[16],-0.234
same,glycan array binding signal (z-score),[17],-0.25
same,glycan array binding signal (z-score),[18],0.971
same,glycan array binding signal (z-score),[19],-0.107
same,glycan array binding signal (z-score),[20],-0.271
same,glycan array binding signal (z-score),[21],-0.195
same,glycan array binding signal (z-score),[22],-0.086
same,glycan array binding signal (z-score),Neu5Gc(a2-6)GalNAc,-0.254
